Compounds without any hit were thinned out: in the full panel of roughly 83,000, 20% have a hit.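 48-hour exposure, single concentration, 96-well plates; percent growth endpoint where 0 means no net growth. Active: below 10.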 The source made the active and inactive calls.
Tests used:
Experiment in all cases: NCI-60 one-dose screen, 48 h (100 = growth as untreated, 0 = no growth, -100 = all killed)
Conditions in all cases: 10 µM
NCI-H23 lung = system: NCI-H23 lung
NCI-H226 lung = system: NCI-H226 lung
NCI-H322M lung = system: NCI-H322M lung
HOP-62 NSCLC = system: HOP-62 NSCLC
NCI-H460 lung = system: NCI-H460 lung
HOP-92 NSCLC = system: HOP-92 NSCLC
NCI-H522 lung = system: NCI-H522 lung
A549/ATCC NSCLC = system: A549/ATCC NSCLC
786-0 renal = system: 786-0 renal
COLO 205 colon = system: COLO 205 colon

Measured: growth

C[C@H]1[C@H](C)CC[C@]2(COC(=O)CCC(=O)NCC#CCN3CCNCC3)CC[C@]3(C)C(=CC[C@@H]4[C@@]5(C)CCCNC(C)(C)[C@@H]5CC[C@]43C)[C@H]12
active: NCI-H460 lung 9.64% | COLO 205 colon -76.9%
inactive: NCI-H23 lung 44.1% | NCI-H226 lung 75.6% | NCI-H322M lung 77.2% | HOP-62 NSCLC 60.8% | HOP-92 NSCLC 14.4% | NCI-H522 lung 59% | A549/ATCC NSCLC 51.6% | 786-0 renal 55.1%

COc1ccc2[nH]c(O)c(N=NC(=O)COc3ccc(NC(=O)Nc4ccc(Cl)cc4)cc3)c2c1
inactive: NCI-H322M lung 67.8% | NCI-H522 lung 26.7% | A549/ATCC NSCLC 29.4% | 786-0 renal 21.4%
active: NCI-H23 lung -40.4% | NCI-H226 lung -38.5% | HOP-62 NSCLC -41.1% | NCI-H460 lung -48.6% | HOP-92 NSCLC -32.5% | COLO 205 colon -1.56%

O=C(CSc1nnc(-c2c[nH]c3ccccc23)n1-c1ccccc1)Nc1ccc(C(=O)/C=C/c2ccccc2Cl)cc1
inactive: NCI-H23 lung 36.1% | NCI-H226 lung 75.6% | NCI-H322M lung 97.3% | HOP-62 NSCLC 91.9% | NCI-H460 lung 89% | HOP-92 NSCLC 96.5% | NCI-H522 lung 83.1% | A549/ATCC NSCLC 91.1% | 786-0 renal 103% | COLO 205 colon 96.2%

C=C1CCC2C3(C)COC(c4cc(F)cc(F)c4)OC3CCC2(C)C1C/C=C1/C(=O)OCC1O (stereo not given)
active: NCI-H23 lung -39.2% | NCI-H226 lung -20.9% | HOP-62 NSCLC -64.1% | HOP-92 NSCLC -52.4% | NCI-H522 lung -79.8% | A549/ATCC NSCLC 4.7% | 786-0 renal -90.5% | COLO 205 colon -68%
inactive: NCI-H322M lung 24.5% | NCI-H460 lung 13.1%

O=C1Nc2ccc(Cl)cc2/C1=C/c1ccc(OCc2ccc(Br)cc2F)cc1
inactive: NCI-H322M lung 48.2% | HOP-92 NSCLC 10.9% | NCI-H522 lung 23.3% | A549/ATCC NSCLC 34.1% | COLO 205 colon 51.6%
active: NCI-H23 lung 7.12% | NCI-H226 lung 6.85% | HOP-62 NSCLC 5.12% | NCI-H460 lung 7.07% | 786-0 renal 2.33%

O=C(NO)c1ccc(Cn2ccc3c(NCc4ccccc4)ncnc32)cc1
inactive: NCI-H226 lung 23.8% | NCI-H322M lung 30.2% | HOP-62 NSCLC 12.7% | NCI-H460 lung 11.1% | A549/ATCC NSCLC 28.1% | 786-0 renal 22.7%
active: NCI-H23 lung -74.3% | HOP-92 NSCLC -19% | NCI-H522 lung -51.5% | COLO 205 colon -60.1%

Cc1cc(=O)oc2cc(OCCCCOc3ccc(/C=C/C(=O)Nc4ccccc4[N+](=O)[O-])cc3)ccc12
inactive: NCI-H23 lung 98.8% | NCI-H226 lung 127% | NCI-H322M lung 99.6% | HOP-62 NSCLC 109% | NCI-H460 lung 119% | HOP-92 NSCLC 130% | NCI-H522 lung 105% | A549/ATCC NSCLC 106% | 786-0 renal 111% | COLO 205 colon 124%

N#Cc1ccc(-c2nn(-c3ccc(C(=O)O)cc3)cc2CNc2ccc(Oc3ccccc3)cc2)cc1
inactive: NCI-H23 lung 12% | NCI-H226 lung 85.1% | NCI-H322M lung 88.2% | HOP-62 NSCLC 37.4% | NCI-H460 lung 40.2% | HOP-92 NSCLC 38.8% | NCI-H522 lung 66.8% | A549/ATCC NSCLC 46.5% | 786-0 renal 30.5% | COLO 205 colon 118%

COc1cc2c(cc1OC)CN(CCCCOc1cc(O)c3c(=O)cc(-c4ccccc4)oc3c1)CC2
active: COLO 205 colon -43.8%
inactive: NCI-H23 lung 67.2% | NCI-H226 lung 63.5% | NCI-H322M lung 92.5% | HOP-62 NSCLC 80.7% | NCI-H460 lung 49.6% | HOP-92 NSCLC 64.2% | NCI-H522 lung 58.4% | A549/ATCC NSCLC 67.7% | 786-0 renal 23.9%

CCCn1c(=O)c2[nH]c(-c3ccc(OCc4nc5ccc(C(F)(F)F)cc5[nH]4)cc3)nc2n(CCC)c1=O
inactive: NCI-H23 lung 11.1% | NCI-H226 lung 37.8% | NCI-H322M lung 69.2% | HOP-62 NSCLC 87% | NCI-H460 lung 41.4% | HOP-92 NSCLC 67.7% | NCI-H522 lung 23.6% | A549/ATCC NSCLC 46.7% | 786-0 renal 42.8% | COLO 205 colon 59.3%

CN1C(=O)N(C)C2SC(N/N=C/c3ccccc3F)=NC21 (stereo not given)
inactive: NCI-H23 lung 76.5% | NCI-H226 lung 92.4% | NCI-H322M lung 97.2% | HOP-62 NSCLC 68.3% | NCI-H460 lung 58.2% | HOP-92 NSCLC 124% | NCI-H522 lung 46.1% | A549/ATCC NSCLC 63.1% | 786-0 renal 68.7% | COLO 205 colon 100%

O=C1N/C(=N\c2nccs2)S/C1=C\c1cccs1
inactive: NCI-H23 lung 38.1% | NCI-H226 lung 19.9% | NCI-H322M lung 45.2% | HOP-62 NSCLC 33.6% | NCI-H460 lung 14.7% | HOP-92 NSCLC 68% | NCI-H522 lung 21.2% | A549/ATCC NSCLC 26.8% | 786-0 renal 43.2% | COLO 205 colon 29%

O=C(CSc1nnc(-c2ccc3nc(-c4ccc(Cl)cc4)[nH]c3c2)o1)Nc1ccc(Br)cc1
active: NCI-H23 lung -82.9% | NCI-H226 lung -62.9% | NCI-H322M lung -40.8% | HOP-62 NSCLC -66.9% | NCI-H460 lung -82.7% | HOP-92 NSCLC -11.3% | NCI-H522 lung -67.9% | A549/ATCC NSCLC -54.9% | 786-0 renal -74.9% | COLO 205 colon 0.691%

COc1ccc2c(c1)N=C(C(=O)O)/C2=C/c1sc(Nc2ccc(O)cc2)nc1O
inactive: NCI-H23 lung 71.6% | NCI-H226 lung 54.8% | NCI-H322M lung 92.5% | HOP-62 NSCLC 80.9% | NCI-H460 lung 82.3% | HOP-92 NSCLC 68.3% | NCI-H522 lung 33.7% | A549/ATCC NSCLC 96.2% | 786-0 renal 78.9% | COLO 205 colon 89.2%

COc1cc(/C=C/C(=O)c2ccc(NC(=O)CSc3nnc(-c4c[nH]c5ccccc45)n3-c3ccccc3)cc2)cc(OC)c1OC
inactive: NCI-H23 lung 47.7% | NCI-H226 lung 69.9% | NCI-H322M lung 90.5% | HOP-62 NSCLC 101% | NCI-H460 lung 91.2% | HOP-92 NSCLC 105% | NCI-H522 lung 90.5% | A549/ATCC NSCLC 106% | 786-0 renal 96.1% | COLO 205 colon 102%

Cc1ccc(-c2cc(-c3cc4ccccc4nc3Cl)[nH]c(=O)n2)cc1
inactive: NCI-H23 lung 10.1% | NCI-H322M lung 32.1% | A549/ATCC NSCLC 35.5% | COLO 205 colon 24.7%
active: NCI-H226 lung -8.6% | HOP-62 NSCLC -9.15% | NCI-H460 lung 0.523% | HOP-92 NSCLC 5.62% | NCI-H522 lung -11.7% | 786-0 renal -22.6%

CCOc1ccc(/C=N/NC(=O)Cn2nc(Cc3ccccc3)c3onc(C)c3c2=O)cc1
active: NCI-H226 lung -19.3% | HOP-62 NSCLC -39.3% | HOP-92 NSCLC -45.9% | 786-0 renal -51.9%
inactive: NCI-H23 lung 37.4% | NCI-H322M lung 50.5% | NCI-H460 lung 16.7% | NCI-H522 lung 11.4% | A549/ATCC NSCLC 11.6% | COLO 205 colon 29.2%

CN(C)c1cccc2c(S(=O)(=O)Nc3cccc(-c4csc(NC(=O)CCCCCN5CCN(c6cc7c(cc6F)C(=O)N(C6CCC(=O)NC6=O)C7=O)CC5)n4)c3)cccc12 (stereo not given)
inactive: NCI-H23 lung 60.2% | NCI-H226 lung 72.7% | NCI-H322M lung 106% | HOP-62 NSCLC 88.5% | NCI-H460 lung 91.4% | HOP-92 NSCLC 56.6% | NCI-H522 lung 85.6% | A549/ATCC NSCLC 90.3% | 786-0 renal 86.1% | COLO 205 colon 104%

CC1=C(c2cc(-c3ccc(Cl)cc3)c(C#N)c(N)n2)C(c2ccccc2)NC(=S)N1 (stereo not given)
inactive: NCI-H23 lung 76.1% | NCI-H226 lung 64.4% | NCI-H322M lung 96.4% | HOP-62 NSCLC 81.3% | NCI-H460 lung 82.6% | HOP-92 NSCLC 105% | NCI-H522 lung 49.4% | A549/ATCC NSCLC 90.1% | 786-0 renal 67% | COLO 205 colon 80.5%

COc1ccc2[nH]c(=O)c(CSc3ccc(Nc4nccc(-c5ccc(Cl)cc5)n4)cc3)cc2c1
inactive: NCI-H23 lung 83.9% | NCI-H226 lung 38.8% | NCI-H322M lung 95.7% | HOP-62 NSCLC 104% | NCI-H460 lung 112% | HOP-92 NSCLC 93.2% | NCI-H522 lung 86.7% | A549/ATCC NSCLC 98.1% | 786-0 renal 109% | COLO 205 colon 108%

COc1ccc(-c2c(N)c(=O)n(C)c3ccccc23)cc1
inactive: NCI-H23 lung 67.7% | NCI-H226 lung 46.5% | NCI-H322M lung 77% | HOP-62 NSCLC 75.3% | NCI-H460 lung 88.1% | NCI-H522 lung 61.1% | A549/ATCC NSCLC 92.1% | 786-0 renal 73.5% | COLO 205 colon 103%
active: HOP-92 NSCLC 9.05%

O=C(Nc1ccc(I)cc1)Nc1nc2ccc([N+](=O)[O-])cc2s1
active: NCI-H23 lung -95.9% | NCI-H226 lung -74.2% | NCI-H322M lung -86.6% | HOP-62 NSCLC -90.4% | NCI-H460 lung -72.1% | HOP-92 NSCLC -87.9% | NCI-H522 lung -89.4% | A549/ATCC NSCLC -91.6% | 786-0 renal -100% | COLO 205 colon -92.2%

COc1cc(NC(=O)c2cc(-c3ccc(F)cc3F)ccc2O)cc(OC)c1OC
inactive: NCI-H23 lung 26.2% | NCI-H226 lung 50.9% | NCI-H322M lung 38.4% | HOP-62 NSCLC 24% | NCI-H460 lung 22.5% | A549/ATCC NSCLC 37.1% | 786-0 renal 54% | COLO 205 colon 116%
active: HOP-92 NSCLC -11.8% | NCI-H522 lung 7.09%

COc1cc(/C=C/C(=O)c2ccc(C(F)(F)F)cc2)ccc1Oc1nc(Nc2ccc(F)cc2)nc(N(C)C)n1
inactive: NCI-H23 lung 64.6% | NCI-H226 lung 71.7% | NCI-H322M lung 82.8% | HOP-62 NSCLC 102% | NCI-H460 lung 82.7% | HOP-92 NSCLC 81.5% | NCI-H522 lung 76.7% | A549/ATCC NSCLC 78.7% | 786-0 renal 71.8% | COLO 205 colon 134%

Brc1ccc(N/N=C/c2c[nH]c3ccccc23)nc1
inactive: NCI-H23 lung 41.1% | NCI-H226 lung 35.5% | NCI-H322M lung 47.6% | HOP-62 NSCLC 32% | NCI-H522 lung 24.9% | A549/ATCC NSCLC 37.7% | COLO 205 colon 48.8%
active: NCI-H460 lung 9% | HOP-92 NSCLC -28.4% | 786-0 renal 0.458%

CN1C(=O)N(C)C2SC(N/N=C/C=C/c3ccccc3)=NC21 (stereo not given)
inactive: NCI-H23 lung 84.9% | NCI-H226 lung 79.3% | NCI-H322M lung 93.9% | HOP-62 NSCLC 85.9% | NCI-H460 lung 94.5% | HOP-92 NSCLC 97.9% | NCI-H522 lung 56.1% | A549/ATCC NSCLC 87.5% | 786-0 renal 73.9% | COLO 205 colon 122%

Source: PubChem BioAssay (NCI)
